For part of these data: Potency and affinity values are given separately.
How the values were obtained:
Staphylococcus aureus = assay: Antibacterial activity against Staphylococcus aureus MRSA ATCC 43300 (CO-ADD:GP_020); MIC in CAMBH media using NBS plates, by Resazurin F(560/590); assay type: functional; settings: Concentration 20 uM, ASSAY_TEST Inhibition of Bacterial Growth, detection method Resazurin, Fluorescence (ex560/em590), MEDIA CAMHB, plate type 384well, CORNING #3640, time 18 hr
Acinetobacter baumannii = assay: Antibacterial activity against Acinetobacter baumannii ATCC 19606 (CO-ADD:GN_034); MIC in CAMBH media using NBS plates, by Resazurin F(560/590); assay type: functional; settings: Concentration 20 uM, ASSAY_TEST Inhibition of Bacterial Growth, detection method Resazurin, Fluorescence (ex560/em590), MEDIA CAMHB, plate type 384well, CORNING #3640, time 18 hr
Escherichia coli = assay: Antibacterial activity against Escherichia coli ATCC 25922 (CO-ADD:GN_001); MIC in CAMBH media using NBS plates, by Resazurin F(560/590); assay type: functional; settings: Concentration 20 uM, ASSAY_TEST Inhibition of Bacterial Growth, detection method Resazurin, Fluorescence (ex560/em590), MEDIA CAMHB, plate type 384well, CORNING #3640, time 18 hr
Klebsiella pneumoniae = settings: Concentration 20 uM; ASSAY_TEST Inhibition of Bacterial Growth; detection method Absorption (OD600); MEDIA CAMHB; plate type 384well; NBS; CORNING #3640; time 18 hr
Candida albicans = settings: 20 µM
Cryptococcus neoformans = settings: Concentration 20 uM; ASSAY_TEST Inhibition of Fungal Growth; detection method Resazurin; Absorption (OD600-OD570); plate type 384well; NBS; CORNING #3640

Structure (SMILES)	Inhibition (Staphylococcus aureus)	Inhibition (Acinetobacter baumannii)	Inhibition (Escherichia coli)	Inhibition (Klebsiella pneumoniae)	Inhibition (Candida albicans)	Inhibition (Cryptococcus neoformans)
COc1ccccc1[As](=O)(O)CC(O)COc1ccc(Cl)cc1Cl (stereo not drawn)	12.48%	-14.57%	17.37%	8.74%	-1.45%	-2.68%
Cc1ccc2cc3c(ccc4ccccc43)c3c2c1CC3 [3-METHYLCHOLANTHRENE]	32.91%	-6.45%	10.1%	-1.21%	1.03%	3.35%
CCCCOP(=O)(OCCCC)C1(C)CC(=O)CC(C)(C)C1 (stereo not drawn)	5.73%	-6.49%	-5.15%	23.67%	1.05%	-15.51%
COc1cc(C=C2C(=O)NC(=O)NC2=O)ccc1O	11.9%	5.89%	0.28%	15.76%	1.49%	-7.52%
CC[C@@]1(O)C(=O)OCc2c1cc1n(c2=O)Cc2cc3c(N)cccc3nc2-1 [9-AMINOCAMPTOTHECIN]	34.7%	-5.64%	12.69%	8.25%	4.9%	-6.8%
OCC1CN1C1CCCCC1 (stereo not drawn)	-3.39%	-14.33%	0.67%	26.1%	2.25%	-2.3%
Cc1nccc2c1[nH]c1cc(O)ccc12	18.39%	-8.06%	7.41%	20.45%	2.57%	-8.88%
CC(C)(C)n1cc(C(=O)c2ccccc2)cc1-c1ccccc1	20.55%	13.8%	7.58%	11.31%	3.13%	-8.32%
CC1(C)NC(=S)C(C)(C)N1N=O	8.42%	-13.11%	8.85%	8.33%	5.47%	-2.68%
O=C1C[C@@H]2OCC=C3C[N+]4([O-])CC[C@]56c7ccccc7N1[C@H]5[C@H]2[C@H]3C[C@@H]64 (stereo partly drawn)	-3.57%	-14.45%	1.56%	13.5%	3.06%	-6.02%
Cc1ccc2c(c1)Oc1ccccc1N=C2	14.17%	5.41%	-0.47%	8.46%	8.51%	-3.65%
COc1ccc2c(c1O)[C@]13CCN(C)[C@H](C2)[C@@H]1CCC(=O)C3	-1.15%	-13.17%	7.37%	14.9%	0.05%	-12.71%
CC(C)CC(NC=O)C(=O)O.COc1cc2c(cc1OC)C13CCN4CC5=CCOC6CC(=O)N2C1C6C5CC43 (stereo not drawn)	7.19%	-2.08%	1.33%	12.71%	-1.26%	-3.45%
CN1CCC(c2c[nH]c3ccccc23)C1 (stereo not drawn)	10.13%	1.97%	-8.69%	8.23%	0.53%	10.07%
COc1ccc2c3c1O[C@H]1C[C@@H](O)C=C[C@@]31CCN(C)C2 [GALANTAMINE]	2.8%	5.17%	-15.55%	17.41%	7.99%	22.63%
O=C1CN=C(c2ccc[nH]2)c2cc(Cl)ccc2N1	5.67%	14.08%	-2.95%	17.48%	0.21%	-5.64%
COc1c(OP2(=S)OCC(C)(C)CO2)cnn(C2CCCCC2)c1=O	22.66%	-7.99%	17.33%	10.42%	-1.61%	-6%
CCN1CCc2ccccc2C1	13.64%	-13.05%	15.08%	8.74%	0.25%	-10.24%
c1ccc(C2NCCc3[nH]cnc32)cc1 (stereo not drawn)	1.04%	-8.45%	-9.57%	10.31%	0.7%	13.69%
O=C(O)CCCC[C@@H]1SC[C@@H]2NC(=O)N[C@@H]21 [BIOTIN]	10.18%	-16.1%	8.51%	5.79%	1.63%	-9.23%
O=[N+]([O-])c1cc(-c2ccc([As](=O)(O)O)cc2)ccc1[As](=O)(O)O	16.49%	-5.02%	9.73%	17.36%	0.95%	-9.04%
O=C(CF)N(O)c1ccc(/C=C/c2ccccc2)cc1	-10.86%	-11.91%	10.97%	1.67%	12.6%	-7.92%
CN1CCc2cc3c(cc2C1)OCO3	-5.07%	-14.77%	11.12%	3.04%	1.35%	-8.47%
CS(=O)(=O)O.O=C1CCC2(O)[C@@H]3Cc4ccc(O)c5c4[C@]2(CCN3Cc2ccoc2)C1O5 (stereo partly drawn)	1.32%	-2.4%	-2.68%	10.23%	1.48%	-6.77%
C=CCN1CC[C@]23c4c5ccc(O)c4O[C@H]2C(=O)CC[C@@]3(O)[C@H]1C5 [NALOXONE]	11.42%	-13%	1.67%			
COc1cc2c(cc1O)CC1c3c(cc(O)c(OC)c3-2)CCN1C (stereo not drawn)	8.78%	-19.02%	10.6%	7.6%	-2.23%	-8.59%
